Measurements reported in paper PMC7862700, “An all-to-all approach to the identification of sequence-specific readers for epigenetic DNA modifications on cytosine”.

Experiments:
Assay in all cases: DAPPL (digital affinity profiling via proximity ligation, sequencing); 10 mM Tris-HCl pH 7.5, 50 mM NaCl, 1 mM DTT, 4% glycerol, room temperature, 30 min; GST-TFs on glutathione beads, 16-mer random dsDNA library, 0.1% formaldehyde crosslink after washing; high values mean tight binding
Settings in all cases: protein: recombinant; tags: N-terminal GST; dsDNA, one strand shown
FEV = target: T1, FEV (Homo sapiens, UniProt Q99581 1-238)
T1 sequence: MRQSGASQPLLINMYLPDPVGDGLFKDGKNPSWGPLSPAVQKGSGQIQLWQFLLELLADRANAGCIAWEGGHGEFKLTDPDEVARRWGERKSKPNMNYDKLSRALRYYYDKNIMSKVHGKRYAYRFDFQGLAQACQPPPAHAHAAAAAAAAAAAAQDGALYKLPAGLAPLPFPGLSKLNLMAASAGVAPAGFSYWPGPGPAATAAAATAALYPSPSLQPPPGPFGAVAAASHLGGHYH
How it was run: (§1)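 Beads coated with glutathione captured GST-fused human transcription factors that had been expressed in yeast, and the factors were then given DNA barcodes and pooled with a tag-only sample. The pools were incubated with 200 nmole of a random double-stranded 16-mer DNA library in Tris/NaCl/DTT/glycerol buffer for 30 min at room temperature, washed, crosslinked with 0.1% formaldehyde and proximity-ligated with BsaI/T4 ligase at 37 °C for 1 h. PCR amplification and Illumina NextSeq500 sequencing came last. Binding signal is each hexamer's read frequency for a factor divided by its frequency for the tag-only sample.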

ETV5 = ETV5 (Homo sapiens, UniProt P41161 1-510)
How it was run: as §1

SPIC = target: T2, SPIC (Homo sapiens, UniProt Q8N5J4 1-248)
T2 sequence: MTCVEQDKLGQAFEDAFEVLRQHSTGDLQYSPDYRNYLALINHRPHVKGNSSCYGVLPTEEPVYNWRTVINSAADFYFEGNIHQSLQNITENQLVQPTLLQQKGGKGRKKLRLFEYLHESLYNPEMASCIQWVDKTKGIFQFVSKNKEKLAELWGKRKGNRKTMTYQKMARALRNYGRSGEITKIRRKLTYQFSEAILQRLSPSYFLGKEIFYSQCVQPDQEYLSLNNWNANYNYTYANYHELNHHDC
How it was run: as §1

ELF4 = ELF4 (Homo sapiens, UniProt Q99607 1-663)
How it was run: as §1

ELK4 = target: T3, ELK4 (Homo sapiens, UniProt P28324-2 1-405)
T3 sequence: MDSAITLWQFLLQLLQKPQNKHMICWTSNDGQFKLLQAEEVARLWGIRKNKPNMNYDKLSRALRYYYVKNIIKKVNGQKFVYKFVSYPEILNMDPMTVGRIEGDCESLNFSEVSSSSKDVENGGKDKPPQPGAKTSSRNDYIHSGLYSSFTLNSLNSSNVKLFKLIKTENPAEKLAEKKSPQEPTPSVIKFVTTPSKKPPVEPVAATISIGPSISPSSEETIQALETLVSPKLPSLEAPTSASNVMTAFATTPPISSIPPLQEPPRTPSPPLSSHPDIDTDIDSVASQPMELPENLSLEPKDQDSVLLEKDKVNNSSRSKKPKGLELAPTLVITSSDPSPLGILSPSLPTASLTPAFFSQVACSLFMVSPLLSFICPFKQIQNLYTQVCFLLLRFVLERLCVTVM
How it was run: as §1

ETV2 = target: T4, ETV2 (Homo sapiens, UniProt O00321 1-342)
T4 sequence: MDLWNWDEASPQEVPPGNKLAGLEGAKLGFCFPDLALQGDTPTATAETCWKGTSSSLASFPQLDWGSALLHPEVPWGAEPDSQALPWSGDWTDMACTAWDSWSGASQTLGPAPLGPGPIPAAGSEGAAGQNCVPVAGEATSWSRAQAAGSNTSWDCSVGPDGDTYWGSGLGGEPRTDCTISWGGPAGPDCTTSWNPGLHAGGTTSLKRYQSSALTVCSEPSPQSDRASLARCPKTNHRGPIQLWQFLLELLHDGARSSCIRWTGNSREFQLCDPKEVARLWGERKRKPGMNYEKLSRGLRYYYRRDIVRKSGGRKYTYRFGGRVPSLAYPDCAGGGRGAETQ
How it was run: as §1

ELF3 = target: T5, ELF3 (Homo sapiens, UniProt P78545 1-371)
T5 sequence: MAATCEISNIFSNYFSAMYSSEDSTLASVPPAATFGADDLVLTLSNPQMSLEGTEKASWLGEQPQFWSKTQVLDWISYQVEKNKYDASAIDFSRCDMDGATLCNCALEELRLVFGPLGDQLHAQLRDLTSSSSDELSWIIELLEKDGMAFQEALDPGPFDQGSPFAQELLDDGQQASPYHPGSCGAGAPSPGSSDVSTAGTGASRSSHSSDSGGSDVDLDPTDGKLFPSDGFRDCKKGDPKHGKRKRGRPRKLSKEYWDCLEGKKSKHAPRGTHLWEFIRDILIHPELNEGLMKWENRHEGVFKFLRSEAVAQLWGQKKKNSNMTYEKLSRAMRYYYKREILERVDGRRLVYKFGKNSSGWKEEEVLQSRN
How it was run: as §1

ETV1 = ETV1 (Homo sapiens, UniProt P50549 1-477)
How it was run: as §1

ERF = target: T6, ERF (Homo sapiens, UniProt P50548 1-548)
T6 sequence: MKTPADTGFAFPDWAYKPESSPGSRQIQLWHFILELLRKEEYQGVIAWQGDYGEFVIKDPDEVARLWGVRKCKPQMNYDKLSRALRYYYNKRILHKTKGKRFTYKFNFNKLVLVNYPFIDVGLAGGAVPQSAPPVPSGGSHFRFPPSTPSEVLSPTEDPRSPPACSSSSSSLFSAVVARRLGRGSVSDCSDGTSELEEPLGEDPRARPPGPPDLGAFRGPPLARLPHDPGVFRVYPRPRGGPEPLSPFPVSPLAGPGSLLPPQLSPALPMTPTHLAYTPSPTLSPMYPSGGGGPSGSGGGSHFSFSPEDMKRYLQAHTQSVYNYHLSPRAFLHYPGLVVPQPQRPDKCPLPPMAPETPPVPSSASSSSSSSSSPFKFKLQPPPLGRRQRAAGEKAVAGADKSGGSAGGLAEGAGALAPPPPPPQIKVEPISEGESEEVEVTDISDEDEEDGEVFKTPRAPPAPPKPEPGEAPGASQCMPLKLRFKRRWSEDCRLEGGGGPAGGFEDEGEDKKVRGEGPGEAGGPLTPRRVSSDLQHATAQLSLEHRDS
How it was run: as §1

ETV3L = target: T7, ETV3L (Homo sapiens, UniProt Q6ZN32 1-361)
T7 sequence: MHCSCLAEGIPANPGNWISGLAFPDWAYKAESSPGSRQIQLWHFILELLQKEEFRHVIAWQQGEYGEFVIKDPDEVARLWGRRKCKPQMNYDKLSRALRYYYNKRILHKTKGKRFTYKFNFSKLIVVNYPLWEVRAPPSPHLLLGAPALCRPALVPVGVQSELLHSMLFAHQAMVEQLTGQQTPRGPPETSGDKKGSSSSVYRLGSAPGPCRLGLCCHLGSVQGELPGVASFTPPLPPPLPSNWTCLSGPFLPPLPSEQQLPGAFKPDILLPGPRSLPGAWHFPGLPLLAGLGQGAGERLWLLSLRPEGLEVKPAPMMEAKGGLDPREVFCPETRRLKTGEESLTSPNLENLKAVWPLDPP
How it was run: as §1

ETS2 = target: T8, ETS2 (Homo sapiens, UniProt P15036 1-469)
T8 sequence: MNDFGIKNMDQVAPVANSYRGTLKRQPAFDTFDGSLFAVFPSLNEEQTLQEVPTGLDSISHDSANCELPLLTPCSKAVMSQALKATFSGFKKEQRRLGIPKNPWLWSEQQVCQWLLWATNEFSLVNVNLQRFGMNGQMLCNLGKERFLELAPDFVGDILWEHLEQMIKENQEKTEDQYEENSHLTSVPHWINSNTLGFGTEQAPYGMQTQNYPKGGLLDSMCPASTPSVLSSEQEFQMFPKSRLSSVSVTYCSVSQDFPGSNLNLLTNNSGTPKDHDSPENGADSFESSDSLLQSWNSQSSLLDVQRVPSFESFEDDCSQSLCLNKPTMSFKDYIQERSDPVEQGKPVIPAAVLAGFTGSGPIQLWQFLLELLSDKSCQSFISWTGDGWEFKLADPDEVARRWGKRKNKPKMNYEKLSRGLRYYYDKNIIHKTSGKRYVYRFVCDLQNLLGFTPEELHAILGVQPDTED
How it was run: as §1

SPDEF = target: T9, SPDEF (Homo sapiens, UniProt O95238 1-335)
T9 sequence: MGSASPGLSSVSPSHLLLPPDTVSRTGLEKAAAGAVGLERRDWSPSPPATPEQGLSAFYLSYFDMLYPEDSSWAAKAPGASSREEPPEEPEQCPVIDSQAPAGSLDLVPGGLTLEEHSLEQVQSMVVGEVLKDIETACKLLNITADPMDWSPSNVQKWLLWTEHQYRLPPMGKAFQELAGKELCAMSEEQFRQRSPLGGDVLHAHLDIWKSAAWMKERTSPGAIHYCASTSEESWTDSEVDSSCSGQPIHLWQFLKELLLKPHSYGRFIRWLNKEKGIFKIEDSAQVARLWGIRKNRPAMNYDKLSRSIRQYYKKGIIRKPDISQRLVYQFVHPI
How it was run: as §1

ETV7 = target: T10, ETV7 (Homo sapiens, UniProt Q9Y603 1-341)
T10 sequence: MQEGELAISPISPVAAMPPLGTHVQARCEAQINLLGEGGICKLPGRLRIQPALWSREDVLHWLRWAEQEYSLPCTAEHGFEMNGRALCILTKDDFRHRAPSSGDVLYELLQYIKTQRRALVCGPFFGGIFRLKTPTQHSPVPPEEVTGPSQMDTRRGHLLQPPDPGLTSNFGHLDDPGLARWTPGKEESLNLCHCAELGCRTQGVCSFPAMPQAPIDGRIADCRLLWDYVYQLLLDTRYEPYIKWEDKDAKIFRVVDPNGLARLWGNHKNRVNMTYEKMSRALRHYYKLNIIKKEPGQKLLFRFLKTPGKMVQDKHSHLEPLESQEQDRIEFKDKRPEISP
How it was run: as §1

ELF5 = target: T11, ELF5 (Homo sapiens, UniProt Q9UKW6-2 1-255)
T11 sequence: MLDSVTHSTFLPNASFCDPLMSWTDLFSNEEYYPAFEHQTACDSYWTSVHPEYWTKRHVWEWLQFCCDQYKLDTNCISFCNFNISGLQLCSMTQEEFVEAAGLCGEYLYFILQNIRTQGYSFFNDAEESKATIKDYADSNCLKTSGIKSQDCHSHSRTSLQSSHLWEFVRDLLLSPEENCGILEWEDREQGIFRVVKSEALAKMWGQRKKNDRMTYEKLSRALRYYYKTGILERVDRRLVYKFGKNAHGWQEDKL
How it was run: as §1

ETV3 = target: T12, ETV3 (Homo sapiens, UniProt P41162-2 1-143)
T12 sequence: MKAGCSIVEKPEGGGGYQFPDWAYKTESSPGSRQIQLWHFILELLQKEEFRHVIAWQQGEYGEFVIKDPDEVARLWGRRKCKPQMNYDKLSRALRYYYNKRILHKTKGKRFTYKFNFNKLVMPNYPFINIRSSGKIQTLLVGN
How it was run: as §1

ETV6 = ETV6 (Homo sapiens, UniProt P41212 1-452)
How it was run: as §1

CRX = CRX (Homo sapiens, UniProt O43186 1-299)
How it was run: as §1

Sequence of ETV1 (P50549 whole entry): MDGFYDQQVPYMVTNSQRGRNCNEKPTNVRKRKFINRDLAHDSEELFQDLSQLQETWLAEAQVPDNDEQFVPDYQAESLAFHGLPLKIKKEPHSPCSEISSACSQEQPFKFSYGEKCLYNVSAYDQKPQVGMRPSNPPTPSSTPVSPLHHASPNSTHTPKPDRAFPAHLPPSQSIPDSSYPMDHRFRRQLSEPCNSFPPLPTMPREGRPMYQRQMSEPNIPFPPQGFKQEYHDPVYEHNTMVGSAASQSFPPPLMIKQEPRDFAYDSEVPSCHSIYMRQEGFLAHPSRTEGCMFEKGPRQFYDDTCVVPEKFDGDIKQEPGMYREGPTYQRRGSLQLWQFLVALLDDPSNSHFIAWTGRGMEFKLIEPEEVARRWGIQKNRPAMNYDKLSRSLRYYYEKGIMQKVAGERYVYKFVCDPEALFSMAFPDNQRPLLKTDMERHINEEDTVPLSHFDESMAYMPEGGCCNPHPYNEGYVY
Sequence of ELF4 (Q99607 whole entry): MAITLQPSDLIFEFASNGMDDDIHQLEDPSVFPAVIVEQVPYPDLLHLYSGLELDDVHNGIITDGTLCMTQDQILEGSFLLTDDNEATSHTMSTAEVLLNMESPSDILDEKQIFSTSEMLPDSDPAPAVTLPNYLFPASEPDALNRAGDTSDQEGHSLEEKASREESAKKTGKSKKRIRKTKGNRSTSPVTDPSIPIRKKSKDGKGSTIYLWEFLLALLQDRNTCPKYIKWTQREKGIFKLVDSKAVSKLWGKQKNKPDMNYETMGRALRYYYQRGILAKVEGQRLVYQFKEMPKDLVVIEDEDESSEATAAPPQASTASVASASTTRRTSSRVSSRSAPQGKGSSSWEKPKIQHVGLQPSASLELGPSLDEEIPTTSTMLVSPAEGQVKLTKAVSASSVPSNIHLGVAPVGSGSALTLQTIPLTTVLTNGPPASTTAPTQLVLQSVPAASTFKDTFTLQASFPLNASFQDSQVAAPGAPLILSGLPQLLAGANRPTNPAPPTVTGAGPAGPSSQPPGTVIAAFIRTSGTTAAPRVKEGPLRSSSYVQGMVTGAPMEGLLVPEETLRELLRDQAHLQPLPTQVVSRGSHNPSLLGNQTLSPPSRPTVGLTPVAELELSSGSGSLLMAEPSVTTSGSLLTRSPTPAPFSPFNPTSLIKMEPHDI
Sequence of ETV5 (P41161 whole entry): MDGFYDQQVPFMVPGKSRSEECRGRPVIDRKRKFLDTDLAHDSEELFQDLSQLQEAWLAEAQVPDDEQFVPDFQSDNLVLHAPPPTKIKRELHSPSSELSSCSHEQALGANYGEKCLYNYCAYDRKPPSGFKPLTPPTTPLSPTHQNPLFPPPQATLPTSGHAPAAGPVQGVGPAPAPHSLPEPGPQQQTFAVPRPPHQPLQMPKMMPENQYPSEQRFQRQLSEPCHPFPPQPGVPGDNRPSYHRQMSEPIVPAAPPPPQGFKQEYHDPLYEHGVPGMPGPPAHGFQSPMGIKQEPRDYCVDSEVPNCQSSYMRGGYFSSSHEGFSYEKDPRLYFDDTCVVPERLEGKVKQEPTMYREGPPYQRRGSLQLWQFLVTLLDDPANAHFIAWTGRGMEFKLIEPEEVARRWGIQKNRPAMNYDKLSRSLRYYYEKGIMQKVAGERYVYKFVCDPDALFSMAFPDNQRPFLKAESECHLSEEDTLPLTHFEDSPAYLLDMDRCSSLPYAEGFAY
Sequence of ETV6 (P41212 whole entry): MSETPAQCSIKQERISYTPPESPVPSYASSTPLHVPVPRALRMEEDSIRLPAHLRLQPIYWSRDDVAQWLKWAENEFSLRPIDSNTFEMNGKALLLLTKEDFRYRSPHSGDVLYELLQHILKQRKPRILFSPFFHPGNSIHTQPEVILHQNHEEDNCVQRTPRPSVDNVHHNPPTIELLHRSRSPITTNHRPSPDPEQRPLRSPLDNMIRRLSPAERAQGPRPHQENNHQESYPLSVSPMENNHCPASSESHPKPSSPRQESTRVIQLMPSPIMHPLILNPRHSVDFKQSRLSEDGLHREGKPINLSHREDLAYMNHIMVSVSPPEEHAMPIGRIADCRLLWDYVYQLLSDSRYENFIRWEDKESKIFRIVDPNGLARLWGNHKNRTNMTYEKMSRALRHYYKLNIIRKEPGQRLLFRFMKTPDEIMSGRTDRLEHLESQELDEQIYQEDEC
Sequence of CRX (O43186 whole entry): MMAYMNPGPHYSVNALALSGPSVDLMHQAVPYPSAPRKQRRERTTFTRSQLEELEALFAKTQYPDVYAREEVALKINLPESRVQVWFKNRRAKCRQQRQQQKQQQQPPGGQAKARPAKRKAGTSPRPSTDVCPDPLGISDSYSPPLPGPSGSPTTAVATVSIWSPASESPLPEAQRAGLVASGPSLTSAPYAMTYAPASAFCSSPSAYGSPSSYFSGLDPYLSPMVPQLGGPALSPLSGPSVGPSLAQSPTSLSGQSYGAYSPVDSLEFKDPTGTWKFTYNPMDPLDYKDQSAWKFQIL

| Sequence | binding signal (FEV) | binding signal (ETV5) | binding signal (SPIC) | binding signal (ELF4) | binding signal (ELK4) | binding signal (ETV2) | binding signal (ELF3) | binding signal (ETV1) | binding signal (ERF) | binding signal (ETV3L) | binding signal (ETS2) | binding signal (SPDEF) | binding signal (ETV7) | binding signal (ELF5) | binding signal (ETV3) | binding signal (ETV6) | binding signal (CRX) |
| --- | --- | --- | --- | --- | --- | --- | --- | --- | --- | --- | --- | --- | --- | --- | --- | --- | --- |
| CACACT | 1.21 fold enrichment (6-mer frequency, TF over GST control) | 1.23 fold enrichment (6-mer frequency, TF over GST control) | 1.13 fold enrichment (6-mer frequency, TF over GST control) | 1.23 fold enrichment (6-mer frequency, TF over GST control) | 1.13 fold enrichment (6-mer frequency, TF over GST control) | 1.14 fold enrichment (6-mer frequency, TF over GST control) | 1.21 fold enrichment (6-mer frequency, TF over GST control) | 1.14 fold enrichment (6-mer frequency, TF over GST control) | 1.22 fold enrichment (6-mer frequency, TF over GST control) | 1.12 fold enrichment (6-mer frequency, TF over GST control) | 1.14 fold enrichment (6-mer frequency, TF over GST control) | 1.13 fold enrichment (6-mer frequency, TF over GST control) | 1.14 fold enrichment (6-mer frequency, TF over GST control) | 1.18 fold enrichment (6-mer frequency, TF over GST control) | 1.18 fold enrichment (6-mer frequency, TF over GST control) | 1.15 fold enrichment (6-mer frequency, TF over GST control) |  |
| ATCACA | 1.11 fold enrichment (6-mer frequency, TF over GST control) | 1.13 fold enrichment (6-mer frequency, TF over GST control) | 1.09 fold enrichment (6-mer frequency, TF over GST control) | 1.1 fold enrichment (6-mer frequency, TF over GST control) | 1.02 fold enrichment (6-mer frequency, TF over GST control) | 1.25 fold enrichment (6-mer frequency, TF over GST control) | 1.15 fold enrichment (6-mer frequency, TF over GST control) | 1.04 fold enrichment (6-mer frequency, TF over GST control) | 1.04 fold enrichment (6-mer frequency, TF over GST control) | 1.05 fold enrichment (6-mer frequency, TF over GST control) | 1.09 fold enrichment (6-mer frequency, TF over GST control) | 1.05 fold enrichment (6-mer frequency, TF over GST control) |  |  | 1.09 fold enrichment (6-mer frequency, TF over GST control) | 1.13 fold enrichment (6-mer frequency, TF over GST control) | 1.16 fold enrichment (6-mer frequency, TF over GST control) |
| TCAGCA | 1.02 fold enrichment (6-mer frequency, TF over GST control) | 1.05 fold enrichment (6-mer frequency, TF over GST control) | 1.1 fold enrichment (6-mer frequency, TF over GST control) | 1.1 fold enrichment (6-mer frequency, TF over GST control) | 1 fold enrichment (6-mer frequency, TF over GST control) | 1.04 fold enrichment (6-mer frequency, TF over GST control) | 1.08 fold enrichment (6-mer frequency, TF over GST control) | 1.11 fold enrichment (6-mer frequency, TF over GST control) |  |  | 1.05 fold enrichment (6-mer frequency, TF over GST control) |  | 1.11 fold enrichment (6-mer frequency, TF over GST control) |  |  | 1.02 fold enrichment (6-mer frequency, TF over GST control) | 1.01 fold enrichment (6-mer frequency, TF over GST control) |
